Assay results: PubChem BioAssay AID1851 (National Center for Advancing Translational Sciences (NCATS), 2009)
Screen size: about 16,000 compounds; about 5,100 (32%) were called active. Another 25% or so got no clear call; they are omitted. Calls come from the whole dose curve; as a rule, active = well fitted curve in the direction sought with a large enough effect; inconclusive = small, poorly fitted or top-dose-only effect, or effect the other way; inactive = no such curve, though single readings can be large or run the other way. The list shows a part of the results.

Molecular target: Cytochrome P450 3A4 (Homo sapiens) (UniProt P08684)
Assay: Cytochrome panel assay with activity outcomes
Conditions: recombinant CYP, pro-luciferin dealkylation, luminescence, p450-cyp3a4; series mostly up to 57.1 µM; activity, negative = inhibition: at the top concentration
% is set by controls: 0 for no effect and ±100 for the full control effect.

Sequence of Cytochrome P450 3A4 (Homo sapiens) (P08684 whole entry, looked up): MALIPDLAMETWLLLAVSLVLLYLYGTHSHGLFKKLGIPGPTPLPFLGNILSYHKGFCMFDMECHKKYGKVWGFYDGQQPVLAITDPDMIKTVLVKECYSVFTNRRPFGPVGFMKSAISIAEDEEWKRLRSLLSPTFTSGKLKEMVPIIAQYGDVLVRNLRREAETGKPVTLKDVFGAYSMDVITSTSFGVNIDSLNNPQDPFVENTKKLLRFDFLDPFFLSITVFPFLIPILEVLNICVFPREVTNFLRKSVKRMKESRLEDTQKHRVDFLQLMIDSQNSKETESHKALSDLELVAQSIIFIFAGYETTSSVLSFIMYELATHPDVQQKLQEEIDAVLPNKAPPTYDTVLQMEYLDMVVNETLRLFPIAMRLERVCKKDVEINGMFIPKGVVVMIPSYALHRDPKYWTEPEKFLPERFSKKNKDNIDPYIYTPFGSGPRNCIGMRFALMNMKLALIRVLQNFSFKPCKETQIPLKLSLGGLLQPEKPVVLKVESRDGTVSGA

| Structure (SMILES) | activity, negative = inhibition | AC50 |
| --- | --- | --- |
| COc1cccc(Cn2c(=O)c(-c3ccc(F)cc3)nc3cnc(N4CCNCC4)nc32)c1 | – | 15.8 µM (active) |
| COc1ccc2c(c1)Cc1sc(NC(=O)c3ccco3)nc1-2 | – | 11.2 µM (active) |
| CCCCCCCCCCCCCCCCCC(=O)NC[C@@H](COP(=O)([O-])OCC[N+](C)(C)C)OCC | – | 31.6 µM (active) |
| COc1ccc2c(c1)Cc1cc(N=[N+]([O-])c3ccc4c(c3)Cc3cc(OC)ccc3-4)ccc1-2 | – | 5.01 µM (active) |
| Cc1cccc([C@@H]2CN(C)CCc3c2cc(O)c(O)c3Cl)c1 | 7.75% (inactive) | – |
| CC1CCCC(NC(=O)CCn2c(=O)oc3ccccc32)C1C (stereo not given) | – | 14.1 µM (active) |
| O=C(c1ccccc1)[C@H](Nc1ccc2ccccc2c1)c1ccccc1 | – | 3.16 µM (active) |
| COCCn1c(=O)c(-c2cccc(C#N)c2)nc2cnc(Oc3ccc(OC)cc3)nc21 | – | 2.51 µM (active) |
| CCCCCCCCOC1OC(CO)C(O)C(O)C1NC(C)=O (stereo not given) | -7.28% (inactive) | – |
| COc1ccccc1COC(=O)Nc1c(C)nn(C)c1Cl | – | 15.8 µM (active) |
| CN(C)c1cc(=O)n2c(n1)SCCC2 | -1.72% [at 2.29 µM] (inactive) | – |
| COC(=O)Nc1nc2ccc(SC(C)C)cc2[nH]1 | 7.47% [at 25.6 µM] (inactive) | – |
| COc1ccc(/C=N/NC(=O)c2ccn[nH]2)cc1COc1ccc(Cl)cc1 | -16.8% [at 2.29 µM] (inactive) | – |
| Cc1ccc(Cn2cnc3c(nnn3Cc3ccc(Cl)cc3)c2=O)cc1 | – | 3.16 µM (active) |
| COc1ccccc1CNc1ncnc2ccc(-c3cccc(C#N)c3)cc12 | – | 7.94 µM (active) |
| COc1ccccc1-c1nccc(NCc2ccccc2)n1 | – | 15.8 µM (active) |
| c1nc(NC2CCNCC2)c2cc(-c3ccc4c(c3)OCO4)ccc2n1 | – | 25.1 µM (active) |
| COCCn1c(=O)c(-c2cc(F)cc(F)c2)nc2cnc(Oc3ccc(OC)cc3)nc21 | – | 3.16 µM (active) |
| O=c1[nH]c(=O)n([C@@H]2C[C@H](O)[C@H](CO)O2)cc1I | -0.987% [at 25.6 µM] (inactive) | – |
| Cc1ccccc1-c1cc(C(=O)n2cccn2)c2cc(Cl)ccc2n1 | -25.2% (inactive) | – |
| CN(C)c1nc(-c2cccnc2)nc2ccccc12 | – | 7.94 µM (active) |
| Cc1ccc(S(=O)(=O)N/N=C/c2cccn2-c2ccc(Cl)cc2)cc1 | – | 10 µM (active) |
| COc1cccc(-c2ccc3ncnc(NCCc4c[nH]c5ccc(OC)cc45)c3c2)c1 | – | 1.26 µM (active) |
| O=C(O)C1C2CCC(C2)C1C(=O)NCc1ccco1 (stereo not given) | 6.72% (inactive) | – |

| Structure (SMILES) | activity, negative = inhibition | AC50 |
| --- | --- | --- |
| CCCSC1=C(C#N)C(c2cccnc2)C(C(=O)OCC)=C(c2ccccc2)N1 (stereo not given) | – | 11.2 µM (active) |
| CC(=O)Nc1ccc(NC(=O)CSc2nnc(-c3ccccc3)n2Cc2ccc3c(c2)OCO3)cc1 | – | 3.55 µM (active) |
| COc1cc(C=O)ccc1OCCCOc1ccccc1C(=O)O | -6.53% (inactive) | – |
| CN1CCN(CC(O)c2ccccc2)CC1 (stereo not given) | -0.756% (inactive) | – |
| OCCCNCc1ccccn1 | -7.75% [at 11.4 µM] (inactive) | – |
| N#Cc1cccc(NC(=O)N2CC[C@@]3(CCCN(C(=O)c4ccncc4)C3)C2)c1 | – | 15.8 µM (active) |
| O=C(O)CSc1ncnc2sc3c(c12)CCC3 | -26% (inactive) | – |
| CN1CCN(c2ncc3nc(-c4ccc(Cl)cc4)c(=O)n(CCC#N)c3n2)CC1 | 10.9% (inactive) | – |
| CCOC(=O)c1ccc(NC(=O)Nc2ccc3c4c(cccc24)C(=O)N3CC)cc1 | -0.607% (inactive) | – |
| c1ccc(CCNc2nnnn2-c2ccccc2)cc1 | -3.75% [at 2.29 µM] (inactive) | – |
| O=C(N/N=C/C=C/c1ccc([N+](=O)[O-])cc1)c1cccs1 | -1.51% (inactive) | – |
| C=CC1=C(C)C2=Cc3c(C=C)c(C)c4[n]3[Sn+2][n]3c(c(C)c(CCC(=O)O)c3=CC3=NC(=C4)C(C)=C3CCC(=O)O)=CC1=N2 | -13.5% (inactive) | – |
| Cc1ccc(SCCCn2cnc3ccccc3c2=O)cc1 | – | 11.2 µM (active) |
| CCOC(=O)N/N=C1/C[C@@H](O)[C@@H](O)[C@@H]2[C@@H]3C(=O)N(Cc4ccccc4)C(=O)[C@H]3CC[C@@H]12 | -18.3% [at 11.4 µM] (inactive) | – |
| CC1=C(C)/C(=N\OC(=O)/C=C/c2ccccc2)C=CC1=O | 1.54% (inactive) | – |
| COc1ccc(/C=C(/NC(C)=O)C(=O)O)cc1 | 4.62% [at 2.29 µM] (inactive) | – |
| Cc1ccccc1-c1nc(CS(=O)CC(=O)NCCCN(C)c2ccccc2)c(C)o1 (stereo not given) | – | 3.98 µM (active) |
| COC(=O)C1CCN(CC(=O)Nc2sc3c(c2C#N)CCC3)CC1 | -27.9% (inactive) | – |
| COc1ccc(/C=C(/C(=O)Nc2ccccc2C(=O)NC(C)C)c2ccccc2)cc1 | – | 11.2 µM (active) |
| COC(=O)C1=C(C)NC2=C(C(=O)CCC2)C1c1cn(Cc2ccc(Cl)cc2Cl)nc1-c1ccccc1 (stereo not given) | – | 2.51 µM (active) |
| CC[C@]1(O)C[C@@H]2CN(CCc3c([nH]c4ccccc34)[C@](C(=O)OC)(c3cc4c(cc3OC)N(C)[C@H]3[C@](O)(C(=O)OC)[C@@H](C(=O)OC)[C@@]5(CC)C=CCN6CC[C@@]43[C@@H]65)C2)C1 | – | 15.8 µM (active) |
| NC(=O)CNC(=O)[C@@H]1CC2(CC(c3ccccc3)=NO2)CN1C(=O)c1ccc(Br)cc1 (stereo not given in full) | -5.09% [at 11.4 µM] (inactive) | – |
| C=CCNC(=O)/C(=C\c1ccc2c(c1)OCO2)NC(=O)c1ccc(Br)cc1 | – | 0.447 µM (active) |
| Cc1cc(C)c(NC(=O)CSc2nnc(Cc3cccn3C)n2-c2ccc(F)cc2)c(C)c1 | – | 1.58 µM (active) |

| Structure (SMILES) | activity, negative = inhibition | AC50 |
| --- | --- | --- |
| C/C(=N\NC(=O)c1[nH]c2c([N+](=O)[O-])cc(C)cc2c1-c1ccccc1)c1cccnc1 | – | 1.12 µM (active) |
| Cc1ccc(S(=O)(=O)O[C@@H]2[C@H]([C@@H]3COC(C)(C)O3)O[C@H]3OC(C)(C)O[C@@H]32)cc1 | -4.72% [at 11.4 µM] (inactive) | – |
| COc1c(O)cc2c(c1O)[C@@H]1O[C@@H](CO)[C@@H](O)[C@@H](O)[C@@H]1OC2=O | -6.12% [at 25.6 µM] (inactive) | – |
| O=C(NCc1cccnc1)C1COc2ccccc2O1 (stereo not given) | – | 5.01 µM (active) |
| O=C(c1coc(=O)c2ccccc12)N1CCN(Cc2ccccc2)CC1 | -29.5% (inactive) | – |
| Cc1cccc(CSc2cccc3cccnc23)c1 | -26.5% (inactive) | – |
| CC1=C(C#N)C(NC(=O)C2CCCCC2)(C(F)(F)F)C(=O)N1 (stereo not given) | -17.3% (inactive) | – |
| Cc1cccc(-c2nsc(SCC(=O)Nc3nccs3)n2)c1 | – | 3.55 µM (active) |
| Fc1ccc2nc(Nc3nc4c(s3)CCCC4)sc2c1 | – | 22.4 µM (active) |
| O=C(Nc1cccc(-c2nc3ccccc3s2)c1)c1ccc2c(c1)OCO2 | – | 2.24 µM (active) |
| Cc1oc(-c2ccccc2)cc1C(=O)Nc1ccc(N(C)C)cc1 | – | 17.8 µM (active) |
| CCOC(=O)N/N=C1/C[C@@H](O)[C@@H](O)[C@@H]2[C@@H]3C(=O)N(C(C)(C)C)C(=O)[C@H]3CC[C@@H]12 | -11.7% [at 11.4 µM] (inactive) | – |
| CCN1C(=O)[C@H]2[C@H]3[C@H](O)[C@H](O)C/C(=N/OC[C@@H](O)[C@H]4O[C@H]5OC(C)(C)O[C@H]5[C@@H]4O)[C@@H]3CC[C@@H]2C1=O | -16.2% [at 11.4 µM] (inactive) | – |
| Cn1c(=O)c2[nH]c([C@@H]3CC(=O)C[C@H](c4nc5c([nH]4)c(=O)n(C)c(=O)n5C)N3)nc2n(C)c1=O | 2.95% [at 11.4 µM] (inactive) | – |
| Cc1ccc(S(=O)(=O)N(CC(=O)N/N=C/c2ccc(F)cc2)c2cccc3cccnc23)cc1 | – | 1.26 µM (active) |
| CN(C)CCCO[C@H]1[C@H]([C@H](O)CO)O[C@H]2OC(C)(C)O[C@@H]21 | -7.33% (inactive) | – |
| Cc1cc(C(=O)N/N=C/c2cccc([N+](=O)[O-])c2)c(C)o1 | -17% (inactive) | – |
| Cc1ccccc1OCC(=O)NC(=S)Nc1ccc(Br)c(C)n1 | -6.09% (inactive) | – |
| COC(=O)[C@@H]1C[C@H]1[C@@H](NC(=O)c1cccnc1)c1ccccc1 | – | 10 µM (active) |
| O=c1[nH]c(=S)c2[nH]c(=O)n(-c3ccccc3)c2[nH]1 | -9.23% [at 11.4 µM] (inactive) | – |
| CO[C@H]1COC(=O)[C@H](C)NC(=O)C/C=C\[C@@H](C)[C@H](OC)COC(=O)[C@@H](OCc2ccccc2)/C=C\[C@@H]1C | -29.2% [at 11.4 µM] (inactive) | – |
| S=C(S)O[C@@H]1C[C@@H]2C[C@H]1[C@@H]1CCC[C@H]21 | – | 3.98 µM (active) |
| Cc1cc(NC(=O)CCN2C(=O)C3C4CCC(C4)C3C2=O)c(C)cc1Br (stereo not given) | – | 7.94 µM (active) |
| COc1cnc(SCc2ccc(Cl)cc2)nc1Cl | – | inactive |

| Structure (SMILES) | activity, negative = inhibition | AC50 |
| --- | --- | --- |
| Cc1ccc(CNC(=O)Cn2c(=O)oc3ccccc32)o1 | 1.22% [at 11.4 µM] (inactive) | – |
| CCOC(=O)c1c(NC(=O)CCCN2CCOCC2)sc2c1CC(C)(C)OC2 | – | 7.08 µM (active) |
| Cc1ccc(N2CCN(CCC(=O)O)CC2)cc1 | -4.63% [at 11.4 µM] (inactive) | – |
| CC(C)(C)CNCCO | -3.67% [at 11.4 µM] (inactive) | – |
| N=C(N)SCCN | – | inactive |
| CC1=C(C(=O)NCCN2CCN(C)CC2)C2(CCC(C)CC2)OC1=O (stereo not given) | -24.5% (inactive) | – |
| O=C(NNC(=O)c1ccccc1)C(=O)N1CCCCC1 | 11.6% (inactive) | – |
| Cc1ccn2cc(CSc3ccccc3N)nc2c1 | – | 3.98 µM (active) |
| CO[C@@H]1COC(=O)C/C=C\[C@H](C)COC(=O)[C@H](C)NC(=O)C/C=C\[C@H]1C | -19.1% [at 11.4 µM] (inactive) | – |
| COc1cc(C2C(C#N)=C(N)N(c3sc4c(c3C#N)CCCC4)C3=C2C(=O)CC(C)(C)C3)cc(OC)c1OC (stereo not given) | – | 0.501 µM (active) |
| O=C(O)CNc1ccc(C(=O)O)cc1 | -7.89% [at 11.4 µM] (inactive) | – |
| Cc1oc(-c2cccs2)[n+]([O-])c1C | 13.8% (inactive) | – |
| COc1cccc(Cn2c(=O)c(-c3cn(C)c4ccccc34)nc3cnc(OC)nc32)c1 | – | 7.94 µM (active) |
| Cc1ccc(C)c(-n2c(CNC(=O)c3ccco3)nnc2SCC(=O)N2CCc3ccccc32)c1 | – | 7.08 µM (active) |
| C[n+]1cn(CC(O)COCc2ccccc2)c2ccccc21 (stereo not given) | -0.486% (inactive) | – |
| COc1ccccc1CNc1ncnc2ccc(-c3ccoc3)cc12 | – | 15.8 µM (active) |
| OC(c1ccccc1)(c1ccc(F)cc1)C(c1ccccc1)N1CCOCC1 (stereo not given) | – | 3.98 µM (active) |
| O=[N+]([O-])c1cccc2c(Br)[nH]nc12 | – | 12.6 µM (active) |
| COc1cccc(CNCCNC(=O)c2nonc2N)c1 | 3.2% (inactive) | – |
| CN1CCN(/C=N/C2=C(C#N)C(c3ccccc3)C3=C(CC(C)(C)CC3=O)O2)CC1 (stereo not given) | 1.82% [at 2.29 µM] (inactive) | – |
| CC(=O)N[C@@H](CC(=O)O)C(=O)O | -13.1% [at 25.6 µM] (inactive) | – |
| Cc1nc(SCC(=O)NCCc2ccc(Cl)cc2)nc(C)c1C | – | 2 µM (active) |
| CC(N)=O | -7.41% (inactive) | – |
